Experimental data from PubChem BioAssay (Tox21).
Several values for one entry are separate records, joined by “and”; a condition that tells them apart may be missing. Equal entries are not always repeated. Results filed as inconclusive are left out. Entries that show only a call come without a potency. A structure can be active in one record and inactive in another. Activity calls are given as the source filed them. Unless noted, calls follow the shape of the dose curve; as a rule, active = well fitted curve in the direction sought with a large enough effect in the repeat runs; inconclusive = weak or mixed curves; inactive = no such curve, though single readings can be large; an effect the other way counts as inactive or inconclusive.

What was measured:
[1] = qHTS assay to identify small molecule antagonists of the thyroid receptor (TR) signaling pathway - cell viability counter screen (AID 743064); also: nearly all actives have a fitted effect of over 50% in size; also: potency is read from the fitted curve at half-maximal effect
Summary of the method: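 Viability of T3-stimulated (1 nM final) GH3.TRE-Luc cells is measured by CellTiter-Fluor fluorescence after 23.5 h compound exposure at 37 °C plus 30 min reagent incubation.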

[2] = qHTS assay to identify small molecule antagonists of the thyroid receptor (TR) signaling pathway (AID 743065); also: nearly all actives have a fitted effect of over 55% in size; also: potency is read from the fitted curve at half-maximal effect
Summary of the method: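 GH3.TRE-Luc rat pituitary cells (two TREs driving luciferase) were dosed with compound, then stimulated with 1 nM T3 (final) for 23.5 h at 37 C. ONE-Glo luminescence was the read-out, with CellTiter-Fluor fluorescence as the cytotoxicity counter-screen.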

[3] = tested on: thyroid hormone receptor (rat, GH3 cells); assay: qHTS assay to identify small molecule agonists of the thyroid receptor (TR) signaling pathway (AID 743066; calls by dose curve; also: potency is read from the fitted curve at half-maximal effect)
[4] = biological target: Estrogen receptor (Homo sapiens) (UniProt P03372); assay: qHTS assay to identify small molecule antagonists of the estrogen receptor alpha (ER-alpha) signaling pathway (AID 743069; active = well fitted curve in the direction sought with a large enough effect in the signal ratio in the repeat runs, not every such curve was filed as active; the % refers to the signal ratio)
Summary of the method: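 Beta-lactamase FRET fluorescence is read after 2 hr at room temperature with LiveBLAzer B/G substrate. Before that, ER-alpha-bla HEK293 cells sit 4 hr after plating, then receive compound plus 17beta-estradiol and incubate 18 hr at 37C.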

[5] = qHTS assay to identify small molecule antagonists of the estrogen receptor alpha (ER-alpha) signaling pathway - cell viability counter screen (AID 743074; calls by dose curve;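 also: HEK293 cells carrying ER-alpha-UAS-bla reporter stimulated with 17beta-estradiol; nearly all actives have a fitted effect of over 45% in size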; also: potency is read from the fitted curve at half-maximal effect)
[6] = biological target: Estrogen receptor (Homo sapiens) (UniProt P03372); assay: qHTS assay to identify small molecule agonists of the estrogen receptor alpha (ER-alpha) signaling pathway (AID 743075; calls by dose curve;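 also: HEK293 GripTite cells with ER-alpha and UAS-driven beta-lactamase reporter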)
[7] = biological target: Estrogen receptor (Homo sapiens) (UniProt P03372); assay: qHTS assay to identify small molecule agonists of the estrogen receptor alpha (ER-alpha) signaling pathway using the BG1 cell line (AID 743079); conditions: BG1Luc4E2 cells, ERE-luciferase agonist, 22 h; also: nearly all actives have a fitted effect of over 20% in size; also: potency is read from the fitted curve at half-maximal effect
[8] = qHTS assay to identify small molecule antagonists of the estrogen receptor alpha (ER-alpha) signaling pathway using the BG1 cell line (AID 743080; calls by dose curve;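 also: BG1 cells stimulated with 17beta-estradiol alongside compound; nearly all actives have a fitted effect of over 25% in size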)
Summary of the method: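 Endogenous full-length ER-alpha in BG1-Luc-4E2 cells drives a stably integrated 4×ERE luciferase gene; compounds were tested against 17beta-estradiol over 21.5 h, with luminescence and multiplexed viability fluorescence recorded.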

[9] = qHTS assay to identify small molecule antagonists of the estrogen receptor alpha (ER-alpha) signaling pathway using the BG1 cell line - cell viability counter screen (AID 743081);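 also: compound given together with 17beta-estradiol as the ER stimulus; nearly all actives have a fitted effect of over 45% in size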
[10] = biological target: Aromatase (Homo sapiens) (UniProt P11511); assay: qHTS assay to identify aromatase inhibitors (AID 743083); also: nearly all actives have a fitted effect of over 55% in size; also: potency is read from the fitted curve at half-maximal effect
Aromatase (Homo sapiens), sequence (P11511 whole entry, looked up): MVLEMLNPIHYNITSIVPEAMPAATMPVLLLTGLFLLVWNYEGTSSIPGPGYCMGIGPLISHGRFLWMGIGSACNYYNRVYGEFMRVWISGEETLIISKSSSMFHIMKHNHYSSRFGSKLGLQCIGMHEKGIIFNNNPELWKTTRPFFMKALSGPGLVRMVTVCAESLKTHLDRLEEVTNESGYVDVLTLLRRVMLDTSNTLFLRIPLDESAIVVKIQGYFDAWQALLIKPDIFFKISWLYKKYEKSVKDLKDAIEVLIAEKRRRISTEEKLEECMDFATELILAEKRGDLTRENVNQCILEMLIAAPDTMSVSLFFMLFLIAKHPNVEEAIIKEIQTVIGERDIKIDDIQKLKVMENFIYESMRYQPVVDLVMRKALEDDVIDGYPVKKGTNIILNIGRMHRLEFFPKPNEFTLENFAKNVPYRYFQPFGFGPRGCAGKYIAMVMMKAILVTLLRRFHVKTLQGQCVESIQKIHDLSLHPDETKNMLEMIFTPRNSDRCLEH

Estrogen receptor (Homo sapiens), sequence (P03372 whole entry, looked up): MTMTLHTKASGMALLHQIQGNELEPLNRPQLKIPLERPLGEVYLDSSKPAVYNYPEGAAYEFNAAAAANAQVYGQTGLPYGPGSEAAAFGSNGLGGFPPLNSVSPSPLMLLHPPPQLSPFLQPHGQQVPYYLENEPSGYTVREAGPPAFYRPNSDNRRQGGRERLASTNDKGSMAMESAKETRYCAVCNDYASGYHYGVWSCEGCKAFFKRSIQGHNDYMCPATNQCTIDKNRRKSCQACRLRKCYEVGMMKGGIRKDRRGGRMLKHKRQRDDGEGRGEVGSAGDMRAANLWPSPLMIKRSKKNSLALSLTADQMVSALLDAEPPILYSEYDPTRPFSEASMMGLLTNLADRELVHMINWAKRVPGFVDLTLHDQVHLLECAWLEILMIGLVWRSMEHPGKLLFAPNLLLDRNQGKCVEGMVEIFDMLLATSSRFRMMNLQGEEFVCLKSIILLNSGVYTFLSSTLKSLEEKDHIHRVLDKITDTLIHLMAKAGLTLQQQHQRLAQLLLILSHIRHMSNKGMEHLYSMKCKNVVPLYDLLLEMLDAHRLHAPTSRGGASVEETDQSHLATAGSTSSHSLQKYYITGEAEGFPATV

Row | Structure (SMILES) | Potency [1] | Potency [2] | Potency [3] | Potency [4] | Potency [5] | Potency [6] | activation ([7]; at 70.3 µM (top of the series)) | Potency [8] | Potency [9] | Potency [10] | activation ([7]; at 32.5 µM (top of the series)) | Potency [7] | activation ([7]; at 95 µM (top of the series))
1 | CCN(CC)C1CCCCC1 | inactive | inactive | inactive | inactive | inactive | inactive | 6.19% (inactive) | inactive | inactive | inactive | – | – | –
2 | CN(C)C(=O)Oc1cc(OC(=O)N(C)C)cc(C(O)CNC(C)(C)C)c1 (stereo unspecified) | inactive | inactive | inactive | inactive | inactive | inactive | – | inactive | inactive | inactive | -8.21% (inactive) | – | –
3 | COc1cccc(C=O)c1 | inactive | inactive | inactive | inactive | inactive | inactive | -1.53% (inactive) | inactive | inactive | inactive | – | – | –
4 | CC(C)(C)c1cc(O)ccc1O | 8.41 µM (active) and 68.6 µM (active) and 48.6 µM (active) | 6.68 µM (active) and 61.1 µM (active) and 38.6 µM (active) | inactive | inactive | inactive and 26.8 µM (active) | inactive | – | inactive | inactive | inactive and 26.6 µM (active) | – | – | –
5 | O=C(NC(O)C(Cl)(Cl)Cl)NC(O)C(Cl)(Cl)Cl (stereo unspecified) | inactive | inactive | inactive | inactive | inactive | inactive | 4.91% (inactive) | inactive | inactive | inactive | – | – | –
6 | CCCN1CCC[C@@H]2Cc3nc(N)ncc3C[C@H]21 | inactive | inactive | inactive | inactive | inactive | inactive | -11.9% (inactive) | inactive | inactive | inactive | – | – | –
7 | CN(C)CCc1c[nH]c2cccc(OP(=O)(O)O)c12 | inactive | inactive | inactive | inactive | – | inactive | -12.3% (inactive) | inactive | inactive | inactive | – | – | –
8 | CCN(CC)CCOC(=O)C(O)(c1ccccc1)c1ccccc1 | inactive | inactive | inactive | inactive | inactive | inactive | 1.82% (inactive) | inactive | inactive | inactive | – | – | –
9 | Clc1nc(Cl)nc(Nc2ccccc2Cl)n1 | inactive | inactive | inactive | inactive | – | inactive | 9.21% (inactive) | inactive | inactive | inactive | – | – | –
10 | CCOC(=O)Nc1cccc(OC(=O)Nc2ccccc2)c1 | inactive | inactive | inactive | inactive | inactive | inactive | – | – | inactive | inactive | – | 27.3 µM (active) | –
11 | O=C(O)c1c(Cl)ccc2cc(Cl)cnc12 | inactive | inactive | inactive | inactive | inactive | inactive | 3.83% (inactive) | inactive | inactive | inactive | – | – | –
12 | COc1ccccc1OC | inactive | inactive | inactive | inactive | – | inactive | 21.9% (inactive) | inactive | inactive | inactive | – | – | –
13 | N=C(N)[Se] | inactive | inactive | inactive | inactive | inactive | inactive | – | inactive | – | inactive | – | – | -2.62% (inactive)
14 | O=C(O)C(Br)(Br)Br | inactive | inactive | inactive | inactive | inactive | inactive | 6.64% (inactive) | inactive | inactive | inactive | – | – | –
15 | Cn1c(N)nc2c3cccnc3ccc21 | 26 µM (active) | inactive | inactive | inactive | inactive | inactive | 9.73% (inactive) | inactive | – | inactive | – | – | –
16 | CC(O)CCl (stereo unspecified) | inactive | inactive | inactive | inactive | inactive | inactive | 8.02% (inactive) | inactive | inactive | inactive | – | – | –

Row | Structure (SMILES) | Potency [1] | Potency [2] | Potency [3] | Potency [4] | Potency [5] | Potency [6] | activation ([7]; at 70.3 µM (top of the series)) | Potency [8] | Potency [9] | Potency [10] | activation ([7]; at 32.5 µM (top of the series)) | Potency [7] | activation ([7]; at 95 µM (top of the series))
17 | CCOP(=S)(OCC)SCCl | inactive | inactive | inactive | inactive | – | inactive | 9.52% (inactive) | inactive | inactive | – | – | – | –
18 | NC(=O)CS(=O)C(c1ccccc1)c1ccccc1 (stereo unspecified) | inactive | inactive | inactive | inactive | inactive | inactive | -2.29% (inactive) | inactive | inactive | inactive | – | – | –
19 | O=C1CC(=O)NC(=O)N1 | inactive | inactive | inactive | inactive | inactive | inactive | -4.6% (inactive) | inactive | inactive | inactive | – | – | –
20 | CS(=O)(=O)c1ccc(C(=O)C2C(=O)CCCC2=O)c(Cl)c1COCC(F)(F)F | inactive | inactive | inactive | inactive | inactive | inactive | 14.7% (inactive) | inactive | inactive | inactive | – | – | –
21 | Cc1cc(OC(=O)N(C)C)nn1C(=O)N(C)C | inactive | inactive | inactive | inactive | – | inactive | -8.77% (inactive) | inactive | inactive | inactive | – | – | –
22 | O=C/C=C/c1ccco1 | inactive | inactive | inactive | inactive | inactive | inactive | 10.7% (inactive) | inactive | inactive | inactive | – | – | –
23 | CNC(=O)O/N=C(/CSC)C(C)(C)C | inactive | inactive | 61.1 µM (active) | inactive | inactive | inactive | -5.87% (inactive) | inactive | inactive | inactive | – | – | –
24 | OP(O)c1ccccc1 | inactive | inactive | inactive | inactive | inactive | inactive | – | inactive | inactive | inactive | – | – | 6.24% (inactive)
25 | CCOC(=O)C(Cl)Cc1cc(-n2nc(C)n(C(F)F)c2=O)c(F)cc1Cl (stereo unspecified) | inactive | inactive | inactive | inactive | inactive | inactive | – | inactive | inactive | 54.5 µM (active) | – | – | –
26 | C/C(=N\NC(=O)Nc1cc(F)cc(F)c1)c1ncccc1C(=O)O | inactive | inactive | inactive | inactive | inactive | inactive | -0.0536% (inactive) | inactive | inactive | inactive | – | – | –
27 | COc1cc(CC(C)N)cc(OC)c1OC (stereo unspecified) | inactive | inactive | inactive | inactive | – | inactive | – | inactive | – | inactive | – | – | -7.73% (inactive)
28 | Nc1c(Cl)c(F)nc(OCC(=O)O)c1Cl | inactive | inactive | inactive | inactive | inactive | inactive | -0.92% (inactive) | inactive | inactive | inactive | – | – | –
29 | O=c1[nH]oc2c1CCNC2 | inactive | inactive | inactive | inactive | inactive | inactive | -5.36% (inactive) | inactive | inactive | inactive | – | – | –
30 | CCOC(=O)NC(C)(C)Cc1ccc(Cl)cc1 | inactive | inactive | inactive | inactive | – | inactive | 6.17% (inactive) | inactive | inactive | inactive | – | – | –
31 | ClC(Cl)(Cl)Cl | inactive | inactive | inactive | inactive | inactive | inactive | 2.38% (inactive) and 2.1% (inactive) | inactive | inactive | inactive | – | – | –
